Most compounds without a hit are left out; they make up all but 3.5% or so of the library.
GPR151 ag: human GPR151 activation; Q8TDV0; PathHunter beta-arrestin GPR151 cells, luminescence; activation, % at 11.2 µM; hit rate 1% among 650,000; in the data active means activation above about 4.9%;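 further: 0% = median of compound wells and 100% = cells with positive control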
TEAD-YAP inh: TEAD-YAP interaction inhibition; AID 1259422; HEK-TIYL cells, TEAD-Gal4/YAP UAS-luciferase luminescence; inhibition, % at 9.12 µM; hit rate 1.4% among 640,000; in the data active means inhibition above about 32%;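 further: 0% = median of test compound wells and 100% = reference inhibitor wells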
FBW7 activator: human FBW7 E3 ligase activation, primary screen; AlphaScreen FBW7–phospho-cyclin E peptide binding, activator screen; hit rate 0.13% among 650,000; normalized activity (activation), % at 26.1 µM; Q969H0; in the data active means normalized activity above about 1.9%;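 further: purified mutant Fbw7 with reduced substrate affinity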
Target sequence (Q969H0 whole entry, looked up): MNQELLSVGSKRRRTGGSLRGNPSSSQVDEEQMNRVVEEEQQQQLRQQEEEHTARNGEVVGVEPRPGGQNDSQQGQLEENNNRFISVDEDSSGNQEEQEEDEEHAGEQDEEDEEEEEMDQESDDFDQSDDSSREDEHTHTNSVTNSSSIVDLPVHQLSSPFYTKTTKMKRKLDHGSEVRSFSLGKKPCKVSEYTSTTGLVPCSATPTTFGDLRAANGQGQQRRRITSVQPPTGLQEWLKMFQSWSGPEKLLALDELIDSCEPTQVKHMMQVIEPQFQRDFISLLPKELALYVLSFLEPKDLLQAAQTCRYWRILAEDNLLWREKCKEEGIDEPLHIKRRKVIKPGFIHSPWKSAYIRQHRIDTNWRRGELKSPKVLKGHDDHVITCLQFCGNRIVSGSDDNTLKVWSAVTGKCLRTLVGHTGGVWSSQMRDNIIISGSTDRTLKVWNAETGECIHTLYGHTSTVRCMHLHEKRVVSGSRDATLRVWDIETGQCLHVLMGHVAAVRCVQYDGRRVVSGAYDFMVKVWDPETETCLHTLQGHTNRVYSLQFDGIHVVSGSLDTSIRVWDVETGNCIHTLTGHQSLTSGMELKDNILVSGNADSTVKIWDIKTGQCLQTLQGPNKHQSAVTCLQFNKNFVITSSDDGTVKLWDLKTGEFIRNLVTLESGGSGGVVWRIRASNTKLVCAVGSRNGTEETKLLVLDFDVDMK
MITF inh: blocks human microphthalmia-associated transcription factor | AlphaScreen MITF homodimerization, bead proximity signal | AID 1259374 | hit rate 0.91% among 650,000 | inhibition, % at 2.6 µM | O75030; in the data active means inhibition above about 50%;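 further: 0% = vehicle wells with protein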
Starred values were filed as active, the others as inactive.

SMILES	GPR151 ag	TEAD-YAP inh	FBW7 activator	MITF inh
CCCNc1nc(NCCN2CCOCC2)nc2c1ncn2C(C)C	1	6	0	-7
CC(C)(CO)NC(=O)c1cc(-c2ccc(Cl)cc2Cl)on1	-1	48*	0	-15
O=C(O[C@@H]1Cc2c(O)cc(O)cc2O[C@@H]1c1cc(O)c(O)c(O)c1)c1cc(O)c(O)c(O)c1	-1	2	0	77*
Cn1ccc(CC(=O)N2CCc3ccc(NC(=O)c4ccccc4Cl)cc3C2)c1	0	43*	0	1
CC(C)(C)NCCCOc1ccc(C(C)(C)C)cc1	0	2	0	-2
Cc1ccc2nc(-c3ccccc3Br)cn2c1	-6	73*	0	-8
COc1ccc(C2CC(=O)C3=C(C2)NC(C)=C(C(=O)OC2CCCC2)C3c2ccc(F)cc2)cc1OC (stereo not given)	0	37*	0	1
COc1cc2c(=O)n(Cc3ccco3)c(=O)n(CC(N)=O)c2cc1OC	0	9	0	3
COc1ccc(C(=O)N2CCN3C(=O)[C@H](Cc4ccc(Cl)cc4)NC(=O)[C@H]3C2)cc1	-1	-2	0	-14
Cc1ccccc1N=c1scc(-c2ccc3c(c2)NC(=O)CO3)n1Cc1ccco1	0	48*	0	0
CNC(=O)c1ccccc1Nc1cc(Nc2ccc(C(=O)N3CCOCC3)cn2)ncc1C(F)(F)F	-1	86*	0	-4
N#C/C(=C\c1ccc(Cl)cc1)c1nn(CCO)c(N)c1C#N	3	-2	1	7
CC(C)n1cnc2c(Nc3ccc(F)cc3)ncnc21	-6	54*	0	18
Cc1oc(-c2ccccc2Cl)nc1CSCC(=O)NC1CCCC1	2	-4	0	6
CC(=O)c1ccc(Oc2ccc(-c3cnc4ccccc4n3)cc2[N+](=O)[O-])cc1	0	-4	0	2
O=C(O)CSc1ccc(C(=O)Nc2ccc(OC(F)(F)C(F)F)cc2)cc1[N+](=O)[O-]	-1	6	0	12
CN=C(C)c1c(O)c2ccccc2oc1=O	0	9	0	-22
CCN1/C(=C/c2ccc3ccccc3[n+]2CC)Sc2cc(OC)c(OC)cc21	-1	91*	-1	42
COc1cc(OC)c(NS(=O)(=O)c2cc3[nH]c(=O)c(=O)[nH]c3cc2C)cc1Cl	1	8	0	4
CC1(C)C(=O)Nc2ccccc2N1C(=O)CN1C(=O)c2ccccc2C1=O	0	-4	0	-3
C(=Nc1ccc(N2CCOCC2)cc1)c1ccccc1	0	65*	-1	14
CSc1ccc(/C=c2/sc3nc(-c4cccnc4)nn3c2=O)cc1	3	-6	0	10
CCCOc1ccc(C2NC(=O)NC(C)=C2C(=O)OCc2ccc3c(c2)OCO3)cc1 (stereo not given)	2	55*	0	-11
CCc1cccc(C)c1NS(=O)(=O)c1cc(C(=O)OC)n(C)c1	-1	1	0	3
Cc1ccc(OCC(=O)Nc2cccc(C(=O)O)c2)c(Br)c1	-10	98*	0	14
SMILES	GPR151 ag	TEAD-YAP inh	FBW7 activator	MITF inh
Cc1ccc(/C=c2/sc3nc4ccccc4n3c2=O)cc1	-1	73*	0	-5
C(=N/Nc1nnc2c(n1)[nH]c1ccccc12)/c1c[nH]c2ccccc12	0	-2	1	1
CC(C)c1ccc(/C=C2\CC/C(=C\C=N\N(C)C)C2=O)cc1	-1	-6	0	-13
CCOC(=O)N1CCc2c(sc(NCc3ccccn3)c2C(=O)Nc2ccc(OC)cc2OC)C1	-1	48*	-1	-1
C=CCn1c(C(CC)CC(C)(C)O)n[nH]c1=S (stereo not given)	-1	19	0	1
COc1ccc(-c2ncc(C(=O)NCc3cccc(C(F)(F)F)c3)s2)cc1	-3	-2	0	0
CSc1nnc(NC(=O)c2ccc(C(C)(C)C)cc2)s1	-2	32*	0	-2
O=C(Nc1nnc(-c2ccc(Cl)cc2Cl)s1)C12CC3CC(CC(C3)C1)C2	2	1	0	-8
CNC(=O)/C(C#N)=C\c1cc(C)n(-c2ccc(Br)cc2)c1C	-1	32*	0	1
O=S(=O)(c1ccc(Cl)cc1)N1CCN(Cc2ccc(F)cc2)CC1	1	-3	0	1
Cc1cc(NC(=O)c2ccc(S(=O)(=O)NC3CC3)cc2)c2cc(F)cc(F)c2n1	-1	48*	0	-11
COc1ccc2cc3c(N)nn(C(=O)c4ccncc4)c3nc2c1	1	22	0	-21
Cc1ccc(-c2nc(-c3cccnc3)no2)c(Cl)c1	-2	22	0	1
O=C1Nc2c(C(F)(F)F)cccc2C12SCCS2	0	34*	0	8
Cc1ccc(CC(=O)Nc2ccc(S(=O)(=O)N3CCC(C)CC3)cc2)cc1	1	11	0	8
CCN(CC)CCn1c2ccccc2c2cnc(N)c(C#N)c21	1	81*	0	-3
CC(C)c1ccc(/C=N/Nc2ncnc3nc[nH]c23)cc1	0	52*	0	7
Cc1cccc(NC(=S)Nc2ccccc2)n1	0	-5	0	16
CC(=O)NC(c1ccccc1F)c1ccc2cccnc2c1O (stereo not given)	-2	84*	0	-11
NC(=O)c1c(NC(=O)C2CC=CCC2C(=O)O)sc2c1CCCC2 (stereo not given)	0	-7	0	8
Cc1[nH]nc2ccc(Nc3nccc(-c4cncc(N5CCOCC5)c4)n3)cc12	1	77*	0	12
Oc1ccc(O)c(/C=N\Nc2nnc3c(n2)[nH]c2ccccc23)c1	2	50*	0	22
COc1cc(CNc2ccccc2)cc(OC)c1OC	1	-10	0	1
CSc1ccc(CN2CCN(C(=O)c3ccccc3F)CC2)cc1	0	31	0	40
COc1ccc(-c2csc(CN3CCN(C(=O)c4ccc(F)c(F)c4)CC3)n2)cc1	0	50*	0	2
SMILES	GPR151 ag	TEAD-YAP inh	FBW7 activator	MITF inh
Cc1ccc(CNC(=O)CSc2nc3ccccc3c3nc(CCc4c[nH]c5ccccc45)nn23)cc1	0	5	0	16
O=C(/C=C/Nc1ccc([N+](=O)[O-])cc1Br)c1ccccc1	-1	43*	0	7
COc1ccccc1NC(=O)CSc1nc2ccsc2c(=O)n1-c1ccc(F)cc1	-1	13	0	-1
O=c1cc(CO)oc(CN2CCSCC2)c1O	-1	3	0	0
OCCN(CCO)CC(O)COc1ccc(C23CC4CC(CC(C4)C2)C3)cc1 (stereo not given)	0	56*	0	4
CCN(CC)CCNc1c([N+](=O)[O-])c(=O)n(CC)c2ccccc12	1	0	0	-2
CC(C)Sc1nnnn1-c1ccccc1	0	8	0	-3
COC(=O)c1ccc(Nc2cc(C)nc3ccc(Cl)cc23)cc1	1	49*	0	13
CC(C)(C)NC(=O)Cn1nc2c3ccccc3nc(C3CC3)n2c1=O	-1	44*	0	-1
O=C(COC(=O)c1ccc2c(c1[N+](=O)[O-])C(=O)c1ccccc1C2=O)NC1CC1	-5	11	0	18
COc1ccc2nc(NC(=O)c3cccs3)sc2c1	-8	44*	0	-4
Cc1cc(Nc2nccc(-c3cc(C#N)cc(N4CCOCC4)c3)n2)ccc1N1CCOCC1	0	-1	0	-5
COc1ccc(C(=O)Nc2cc(C)ccc2O)cc1	-9	44*	0	-5
CCCc1ccc(C2=NNC(=NC)SC2)cc1	-9	97*	0	1

Screens as filed in PubChem BioAssay.
